# Measurements from PubChem BioAssay AID1851 (National Center for Advancing Translational Sciences (NCATS), 2009).
# Values joined by “and” are separate entries in the source; they are usually repeats but may differ in a detail not shown here. Identical values can stand only once. Screen size: about 16,000 compounds; about 4,000 (25%) were called active. Inconclusive results (about 26%) are left out. Only a sample is shown. Unmarked numbers belong to inactive results. Calls come from the whole dose curve; as a rule, active = well fitted curve in the direction sought with a large enough effect; inconclusive = small, poorly fitted or top-dose-only effect, or effect the other way; inactive = no such curve, though single readings can be large or run the other way.
# Target: Cytochrome P450 2C9 (Homo sapiens) (UniProt P11712)
# Sequence (P11712 whole entry, looked up): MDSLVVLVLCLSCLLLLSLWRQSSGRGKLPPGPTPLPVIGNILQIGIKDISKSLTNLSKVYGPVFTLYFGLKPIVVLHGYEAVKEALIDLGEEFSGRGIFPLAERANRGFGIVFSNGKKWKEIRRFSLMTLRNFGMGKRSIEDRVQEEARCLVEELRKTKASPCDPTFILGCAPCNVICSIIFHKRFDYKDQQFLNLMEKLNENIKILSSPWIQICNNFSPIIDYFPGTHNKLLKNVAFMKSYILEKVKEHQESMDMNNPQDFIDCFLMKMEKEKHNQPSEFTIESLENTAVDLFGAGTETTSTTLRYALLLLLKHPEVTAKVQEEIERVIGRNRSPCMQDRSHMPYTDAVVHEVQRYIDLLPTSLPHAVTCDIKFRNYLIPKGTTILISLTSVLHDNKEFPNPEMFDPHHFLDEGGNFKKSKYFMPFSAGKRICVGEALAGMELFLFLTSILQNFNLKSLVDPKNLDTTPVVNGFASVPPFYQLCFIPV
# Test: Cytochrome panel assay with activity outcomes
# Conditions: recombinant CYP, pro-luciferin dealkylation, luminescence, p450-cyp2c9; series mostly up to 57.1 µM; activity, negative = inhibition: at the top concentration
# % is set by controls: 0 for no effect and ±100 for the full control effect.
SMILES,"activity, negative = inhibition",AC50
CC(=O)OCC(=O)[C@@H]1CC[C@H]2[C@H]3CC[C@H]4C[C@@H](O)CC[C@]4(C)[C@@H]3C(=O)C[C@@]12C,-29% [at 25.6 µM],
Cc1cc(Cc2cc(C)c(N)cc2N)c(N)cc1N,-2.47% [at 11.4 µM],
Oc1ccc([C@H](O)[C@@H]2CCCCN2)cc1O,-5.3% [at 11.4 µM],
C[C@]1(O)CC[C@H]2[C@@H]3[C@@H](O)CC4=CC(=O)CC[C@@]4(C)[C@H]3CC[C@]21C,14% [at 11.4 µM],
COc1ccccc1CN1CC[C@@]2(CCCN(C(=O)Oc3ccccc3)C2)C1,-9.71%,
O=C(O)c1nn(Cc2ccc(Cl)cc2Cl)c2ccccc12,-12.3%,
C=C(CC1(C(C)NP(=O)(c2ccccc2)c2ccccc2)CC1)c1ccccc1 (configuration not stated),,7.94 µM (active)
Cc1sc2ccccc2c1CC1=NCCN1,-12.9%,
C[C@]12CCC3c4ccc(OCC(=O)O)cc4CCC3C1CCC2=O (some centres not stated),-4.6% [at 11.4 µM],
OC(c1ccccc1)(c1ccccc1)C1CCCN1 (configuration not stated),-17.9%,
CC(C)(C)c1o[nH]c(=O)c1C[C@H](N)C(=O)O,11.8%,
NC(N)=NN=Cc1c(Cl)cccc1Cl,2.99%,
CCC(=O)O[C@@](Cc1ccccc1)(c1ccccc1)[C@@H](C)CN(C)C,-4.85% [at 25.6 µM],
CN1[C@@H]2CC[C@H]1CC(NC(=O)c1nn(C)c3ccccc13)C2 (some centres not stated),-3.75%,
N#CC(C#N)=Cc1ccc(O)c(O)c1,,7.94 µM (active)
c1ccc2c(c1)[I+]c1ccccc1-2,,1 µM (active) and 100 nM (active)
CCOCCN1CCC(OC(C)=O)C(C)C1 (configuration not stated),-4.11%,
O=c1c2ccccc2c2ccccc2c(=O)n1-c1cc2c3ccccc3ccc2c2ccccc12,,0.316 µM (active)
CCOc1ccc(C2C(C#N)=C(N)Oc3c2c(=O)oc2ccccc32)cc1 (configuration not stated),,0.0224 µM (active)
CNC(C)(C)Cc1ccccc1,15.3% [at 25.6 µM],
N[C@@H](CP(=O)(O)O)C(=O)O,6.98% [at 11.4 µM],
CN(C)CS/C(N)=N/[C@H](O)C(Cl)(Cl)Cl,-28.6% [at 11.4 µM],
N#C/C(=C\c1ccc(O)c(O)c1)C(=O)NCCCNC(=O)/C(C#N)=C/c1ccc(O)c(O)c1,8.74%,
COc1ccc(Cc2nccc3cc(OC)c(OC)cc23)cc1OC,inactive,
CC[C@H]1CN2CCc3cc(OC)c(OC)cc3[C@H]2C[C@@H]1C[C@H]1NCCc2c1[nH]c1ccc(O)cc21,5.99% [at 11.4 µM],
N[C@H](CP(=O)(O)O)C(=O)O,1.7%,

SMILES,"activity, negative = inhibition",AC50
CSCC[C@@H](N)P(C)(=O)O,21.1% [at 11.4 µM],
CNC(=S)NC1CC2CCCC(C1)N2CC(C)C (configuration not stated),-4.41%,
N[C@@H](Cc1cc(Br)c(O)c(Br)c1)C(=O)O,-7.73% [at 11.4 µM],
COc1ccc(C(=O)c2c(C)n(CCN3CCOCC3)c3cc(I)ccc23)cc1,inactive,
C[N+](C)(C)[C@H](Cc1c[nH]c(=S)[nH]1)C(=O)O,11.9% [at 11.4 µM],
NC[C@@H](Cc1ccccc1)P(=O)(O)O,22.3% [at 11.4 µM],
CC(O)(CS(=O)(=O)c1cccc(C(F)(F)F)c1)C(=O)Nc1ccc(C(F)(F)F)cc1 (configuration not stated),,11.2 µM (active)
CN(C(=O)Cc1ccccc1)[C@H](CN1CCCC1)c1ccccc1,-8.81%,
CC(C)[N+](C)(CCC(C(N)=O)(c1ccccc1)c1ccccc1)C(C)C,-15% [at 25.6 µM],
CC(C)CNCCc1ccccn1,-0.994% [at 11.4 µM],
CCN1CCN(Cc2cc(OC)c(OC)cc2[N+](=O)[O-])CC1,22.2%,
O=C1C=CC(=O)c2c1ccc1c2ccc2ccccc21,,1.26 µM (active)
C[C@@]12CC[C@@H]3[C@H](CCC4=CC(=O)CC[C@]43C)[C@@H]1CC[C@@H]2C(=O)COS(=O)(=O)c1ccc(Br)cc1,-18.3% [at 11.4 µM],
CC(C)[C@@]1(NC(=O)[C@@H]2C[C@H]3c4cccc5[nH]cc(c45)C[C@@H]3N(C)C2)O[C@@]2(O)[C@H]3CCCN3C(=O)[C@H](Cc3ccccc3)N2C1=O,,2.51 µM (active) and 6.31 µM (active)
COc1cc2c(cc1OC)[C@]13CC[N@+]4(C)CC5=CCO[C@H]6CC(=O)N2[C@@H]1[C@@H]6[C@@H]5C[C@]34O,-6.22% [at 11.4 µM],
CCN=C=NCCCN(C)C,-7.95% [at 11.4 µM],
CNC[C@H](O)c1ccc(OC(=O)C(C)(C)C)c(OC(=O)C(C)(C)C)c1,14.3% [at 25.6 µM],
CS(=O)(=O)O[C@H]1CN2CCC1CC2,8.53% [at 11.4 µM],
CC(C)[C@@]1(NC(=O)[C@@H]2C[C@H]3c4cccc5[nH]cc(c45)C[C@@H]3N(C)C2)O[C@]2(O)[C@H]3CCCN3C(=O)[C@H](Cc3ccccc3)N2C1=O,,2.51 µM (active)
O=C(Oc1ccc([N+](=O)[O-])cc1)N1CCC(N2CCCCC2)CC1,10.1%,
CCC1C(=O)OCC1Cc1cncn1C (configuration not stated),,15.8 µM (active)
C[C@@H]1OC=C2[C@@H](O)[C@H]3O[C@H]3C(=O)[C@@]23[C@H]1[C@H]1C2=C([C@@H](O)[C@H]4O[C@@H]4C2=O)[C@@H]3O[C@@H]1C,19.8% [at 11.4 µM],
COc1ccc(C[C@H]2c3cc(OC)c(OC)cc3CCN2C)cc1OC,-18.3% [at 25.6 µM],
C[C@@H](Cc1ccccc1)NCCC(c1ccccc1)c1ccccc1,-14.2% [at 25.6 µM],
C=C1[C@@H]2CC[C@H]3[C@@]4(C)C[C@@H](O[C@@H]5O[C@H](CO)[C@H](OS(=O)(=O)O)[C@@H](OS(=O)(=O)O)[C@@H]5OC(=O)CC(C)C)C[C@@H](C(=O)O)[C@H]4CC[C@@]3(C2)[C@H]1O,7.32% [at 25.6 µM],
COC(=O)C1=Nc2ccccc2/C1=C\c1c(O)n(-c2ccc(OC)cc2)c(=O)[nH]c1=O,,1.26 µM (active)
